In PubChem BioAssay AID463173 (ICCB-Longwood Screening Facility, Harvard Medical School, 2010):
The campaign covered roughly 52,000 compounds. About 4,300 (8.3%) were called active. No stated cut-off is given here; in the data, active means survival mostly below about 52% (no sharp cut-off); inactive means mostly above about 56%. The list comes from a sample in which actives are over-represented; it also holds similar structures and randomly drawn compounds.

test system: DeltatarO mutant; test: growth inhibition of S. aureus wild type versus tarO mutant, primary screen, teichoic acid synthesis inhibitors, RN4220, OD600 (AID 463173); details: OD600, 18 h, hits give low values, screened at 18.75 µg/mL (by protocol)

| Structure (SMILES) | survival |
| --- | --- |
| Cc1nn(CCCC(=O)NCc2ccc(F)cc2)c(=O)c2c1sc1ccccc12 | 85% (inactive) |
| COc1ccc(CNS(=O)(=O)c2cc3c(cc2Cl)N(C(C)=O)CCO3)cc1 | 74% (inactive) |
| CCOc1ccc(OCC)c(NC(=O)c2cnn(-c3ccc(F)cc3)c2-n2cccc2)c1 | 80% (inactive) |
| O=C(OCC1CCCO1)c1ccc2c(c1)N(Cc1ccc(F)cc1)C(=O)c1ccccc1S2(=O)=O (stereo not given) | 101% (inactive) |
| CCOc1ccc(S(=O)(=O)N2CCN(Cc3nc4ccc(C)cc4o3)CC2)cc1 | 73% (inactive) |
| Cn1nc(-c2ccccc2F)c2cc(C(=O)NCCc3ccc(Cl)cc3)sc21 | 76% (inactive) |
| CCCOc1ccccc1Cn1c(=O)sc2ccccc21 | -2% (active) |
| Cc1ccc(-c2ccc(=O)n(Cc3ccc(F)cc3)n2)cc1 | 50% (inactive) |
| COc1ccccc1Cn1cc(C(=O)c2ccc(Cl)cc2)c(=O)c2ccccc21 | 83% (inactive) |
| CC(NC(=O)Cn1c(=O)oc2cc(S(=O)(=O)N3CCCCCC3)ccc21)c1ccccc1 (stereo not given) | 82% (inactive) |
| CCN1C(=O)CC(C(=O)Nc2ccc(OC)cc2)SC1=Nc1ccc(C)c(C)c1 (stereo not given) | 50% (inactive) |
| O=C(NCCc1ccccc1)c1ccc2c(c1)N(Cc1ccc(F)cc1Cl)C(=O)CS2 | 55% (active) |
| O=C(CSc1nc(-c2ccccc2)cc(=O)[nH]1)Nc1ccccc1F | 89% (inactive) |
| COc1ccccc1CNC(=O)CCc1c(C)c2ccc(OC)c(C)c2oc1=O | 74% (inactive) |
| COc1ccc(CCNC(=O)CCCn2c(=O)c3ccccc3n(Cc3ccccc3C)c2=O)cc1OC | 85% (inactive) |
| Cc1ccc(NC(=O)Cn2nnc3sc(-c4ccccc4)cc3c2=O)cc1Cl | 52% (inactive) |
| Cc1cccc(Cn2c(SCc3ccc(C(=O)NCc4ccccc4)cc3)nc3cccnc32)c1 | 46% (active) |
| Cc1c(C)n(Cc2ccccc2)c2ccc(C(=O)N3CCN(c4ccccc4F)CC3)cc12 | 80% (inactive) |
| Cc1nn2c(C)c(C(=O)N3CCN(c4ccc(Cl)cc4)CC3)cnc2c1-c1ccc(F)cc1 | 88% (inactive) |
| CN(C(=O)c1ccccc1)C1CCS(=O)(=O)C1 (stereo not given) | 90% (inactive) |
| CCOc1cc(CNC(=O)CN2CCSc3ccccc32)cc(OCC)c1OCC | 85% (inactive) |
| COC(=O)c1ccc(C2c3c(-c4ccc(Br)cc4)n[nH]c3C(=O)N2c2ccc(Cl)cc2)cc1 (stereo not given) | 93% (inactive) |
| COc1cccc(-n2c(SCC(=O)N3CCCCC3)nc3c([nH]c4ccccc43)c2=O)c1 | 20% (active) |

| Structure (SMILES) | survival |
| --- | --- |
| C=CCNCc1cc2cc(OCC)ccc2[nH]c1=O | 97% (inactive) |
| O=C(NCc1ccccc1F)C(=O)NCC(c1ccco1)S(=O)(=O)c1cccs1 (stereo not given) | 25% (active) |
| CC1CCN(S(=O)(=O)c2nnc(NC(=O)c3ccc(C(C)C)cc3)s2)CC1 | 62% (inactive) |
| COc1ccc(Nc2nnc(-c3cc4c(ccc5ccccc54)oc3=O)s2)cc1 | 82% (inactive) |
| CC1CCCN(CCCNC(=O)c2ccc3c(c2)N(Cc2ccc(Cl)cc2)C(=O)c2ccccc2S3(=O)=O)C1 (stereo not given) | 145% (inactive) |
| CCOc1ccc(C(=O)Cn2c(=O)n3nc(CCn4nc(C)cc4C)nc3c3cc(OC)c(OC)cc32)cc1 | 98% (inactive) |
| CC(=O)c1ccc(NC(=O)Cn2c(=O)cc(C)c3c(C)nn(-c4cccc(F)c4)c32)cc1 | 81% (inactive) |
| COc1ccc(N2CCN(CNC(=O)c3ccccc3)CC2)cc1 | 95% (inactive) |
| CCC(=O)N1CCc2cc(Br)cc(S(=O)(=O)NCc3cccc(OC)c3)c21 | 58% (inactive) |
| Cc1ccc(C)c(N2CCN(C(=O)C3CCN(C(=O)c4cc5sccc5n4C)CC3)CC2)c1 | 54% (inactive) |
| Fc1ccccc1C(NCCc1ccc(Cl)cc1)c1nnc(-c2ccccc2)o1 (stereo not given) | -9% (active) |
| CCOc1ccc(CNC(=O)c2ccc(NC(=O)c3nsc4ccccc34)cc2)cc1 | 79% (inactive) |
| Cc1ccc(-n2c(-c3ccco3)nc3c(cnn3-c3ccc(C)cc3)c2=O)cc1 | 81% (inactive) |
| N#Cc1ccccc1NC(=O)CSc1ncn[nH]1 | 164% (inactive) |
| O=C(Cn1nc(-c2ccc(Cl)cc2)ccc1=O)NCc1ccccc1Cl | 70% (inactive) |
| COC(C(=O)Nc1ccc2c(c1)OCCO2)c1ccccc1 (stereo not given) | 87% (inactive) |
| CCOc1ccc(-c2cc(C(=O)NCc3ccc(OC)cc3)c3c(-c4ccc(F)cc4)[nH]nc3n2)cc1 | 77% (inactive) |
| CCCOc1ccc(C(=O)Nc2cc(-c3nc4cc(C)cc(C)c4o3)ccc2C)cc1 | 85% (inactive) |
| O=C(Cn1cc(S(=O)(=O)Cc2ccccc2Cl)c2ccccc21)Nc1cccc(C(F)(F)F)c1 | 75% (inactive) |
| Cc1cccc(-n2cc(-c3ccccc3)nc2SCC(=O)Nc2ccccc2Cl)c1 | 115% (inactive) |
| Cc1ccc(NC(=O)CSc2nnc(COc3ccc(Cl)cc3)o2)cc1 | 49% (inactive) |
| Cc1ccc(C)c(Nc2nnc(-c3ccc(C)c(S(=O)(=O)N4CCCCC4)c3)c3ccccc23)c1 | 119% (inactive) |
| Cc1ccc(CCNC(=O)c2cc3cc4cc(C)ccc4nc3s2)cc1 | 46% (active) |

| Structure (SMILES) | survival |
| --- | --- |
| COc1ccc(CCNC(=O)c2ccc3c(c2)N(Cc2cccc(Cl)c2)C(=O)CS3)cc1OC | 54% (active) |
| CCCS(=O)(=O)c1c(S(=O)(=O)CCC)c2cc(C(C)(C)C)ccn2c1C(=O)c1ccccc1 | 118% (inactive) |
| Cn1nc(C(=O)Nc2ccc(F)c(Cl)c2)c2c1-c1ccccc1S(=O)(=O)C2 | 90% (inactive) |
| CCc1ccc(CN(Cc2ccco2)C(=O)c2ccccc2Cl)cc1 | 46% (active) |
| Fc1ccc(-c2noc3ncnc(NCC4CCN(Cc5ccc(Cl)cc5)CC4)c23)cc1 | 72% (inactive) |
| CCOc1ccc(CN2C(=O)c3ccccc3C2C(=O)NCCc2ccc(OC)c(OC)c2)cc1 (stereo not given) | 88% (inactive) |
| Cc1nc(N2CCOCC2)c2c(C(=O)N3CCN(c4ccc(Cl)cc4)CC3)c(C)oc2n1 | 92% (inactive) |
| COc1cc2nc(NCc3ccccc3)n3nc(-c4ccccc4)nc3c2cc1OC | 47% (active) |
| O=C(Nc1sc2c(c1C(=O)NCc1ccccc1)CCCC2)c1cc(=O)c2ccccc2o1 | 67% (inactive) |
| Cc1cccc(C(=O)Nc2c(-c3ccc(F)cc3)nc3ccccn23)c1 | 91% (inactive) |
| CC(C)c1ccc(NC(=O)c2ccc(CN3CC(=O)N4CCCCC4C3=O)cc2)cc1 (stereo not given) | 77% (inactive) |
| Brc1ccc(-c2cn3cc(Cc4ccccc4)sc3n2)cc1 | 64% (inactive) |
| CCn1c(C(=O)N2CCC(C(=O)N3CCN(c4ccc(OC)cc4)CC3)CC2)cc2sccc21 | 49% (active) |
| O=C(Cn1cc(S(=O)(=O)Cc2ccccc2F)c2ccccc21)NCc1ccccc1 | 87% (inactive) |
| CC(C)(C)OC(=O)N1C(C(=O)O)CSC1c1cccc(Br)c1 (stereo not given) | 101% (inactive) |
| Cc1ccc(-n2nc3c(N4CCC(C(=O)NC5CCCCC5)CC4)nnc(C)c3c2C)cc1 | 81% (inactive) |
| Cc1ccc(NC(=O)CSCc2cc(=O)c3ccccc3[nH]2)c(C)c1 | 116% (inactive) |
| COc1ccc(-c2nc3c4cnn(-c5ccccc5F)c4ncn3n2)cc1 | 59% (inactive) |
| CCn1cc(C(=O)NCc2ccc(C)cc2)c(=O)c2cc(S(=O)(=O)N(C)C3CCCCC3)ccc21 | 75% (inactive) |
| CCC(Sc1nc2ncccc2[nH]1)C(=O)Nc1ccccc1F (stereo not given) | 112% (inactive) |
| Cc1ccc(Cn2c(CNS(=O)(=O)c3ccc(Cl)s3)nc3cccnc32)cc1 | 124% (inactive) |
| N/C(=N\c1nc2ccccc2o1)NC(=O)/C=C/c1ccco1 | 85% (inactive) |
| COc1cccc(NC2=CC(c3ccc(C(C)C)cc3)N(c3cccc(OC)c3)C2=O)c1 (stereo not given) | 73% (inactive) |

| Structure (SMILES) | survival |
| --- | --- |
| Cc1cccc(C(=O)Nc2nnc(S(=O)(=O)N(C)c3ccccc3C)s2)c1 | 32% (active) |
| COc1cc(-c2nc(-c3cccc(Cl)c3)c(-c3ccccc3)[nH]2)cc(OC)c1OC | 126% (inactive) |
| CCOC(=O)c1ccc(NC(=O)c2cccc3c(=O)c4c([nH]c23)CCCC4)cc1 | 60% (inactive) |
| CCOC(=O)c1c(NC(=O)CCCOc2ccc(C(C)(C)C)cc2)sc2c1CCC2 | 9% (active) |
| CCS/C=C/C#CC1(O)CCCCC1 | 90% (inactive) |
| CC(=O)N1c2ccccc2C(C)(c2ccc(C)cc2)CC1(C)C (stereo not given) | -4% (active) |
| Cc1ccc(Nc2c(-c3ccc(C)cc3)nc3cnccn23)cc1 | 35% (active) |
| COc1ccc(Oc2c(C(F)(F)F)oc3c(CN4CCCC(C)C4)c(O)ccc3c2=O)cc1 (stereo not given) | 68% (inactive) |
| COc1cc(OC)c(NC(=O)CCn2cccn2)cc1Cl | 79% (inactive) |
| CCCc1nn2c(=O)cc(COC(=O)c3ccc(NC(=O)COc4ccccc4)cc3)nc2s1 | 92% (inactive) |
| COC(=O)C1=C(C)NC2=C(C(=O)c3ccccc32)C1c1cc2c(cc1Cl)OCO2 (stereo not given) | 82% (inactive) |
| Cc1ccc(-c2nnc(NC(=O)c3ccc4c(c3)OCCO4)o2)c(C)c1 | 96% (inactive) |
| Cc1ccccc1OCC(=O)Nc1ccc(S(=O)(=O)Nc2ncccn2)cc1 | 133% (inactive) |
| Cc1cc2n(n1)CCCN2C(=O)Nc1ccccc1C(F)(F)F | 76% (inactive) |
| Cc1cc(C)cc(NC(=O)Cn2c(C(F)(F)F)nc3ccccc32)c1 | 67% (active) |
| COc1ccc(C)cc1S(=O)(=O)NCC(c1cccs1)S(=O)(=O)c1ccc(C)cc1 (stereo not given) | 69% (inactive) |
| O=C(CN(C(=O)Cn1nnc(-c2ccc(F)cc2)n1)c1ccccc1C(F)(F)F)NCc1ccco1 | 98% (inactive) |
| Cc1ccc(-n2ncc3c(N4CCN(C)CC4)ncnc32)cc1 | 81% (inactive) |
| COc1ccc(S(=O)(=O)c2c(SC)nn(CC(=O)Nc3ccc(C)c(Cl)c3)c2N)cc1 | 83% (inactive) |
| CCc1ccc(C(=O)c2cn(CC(=O)Nc3ccc4c(c3)OCO4)c3ccc(Cl)cc3c2=O)cc1 | 72% (inactive) |
| Cc1ccc(CNC(=O)c2cc(=O)c3cc(C)cc(C)c3o2)cc1 | 102% (inactive) |
